Measurements reported in PubChem BioAssay (EPA / NIEHS).
Active and inactive are the calls of the source. The calls were made as follows: active = hit-call score of the fitted dose curve at least 0.9, where 1 is the maximum; inactive = score below 0.9.

Assay: CCTE_Padilla_ZF_Score.Any: CCTE's 144 Hour Post-fertilization zebrafish Assay Score for Any Mortality or Malformation, Padilla Lab (AID 2284416)
Summary of the method: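 Wild-type zebrafish embryos with chorions, one per well in 10% Hanks' from 6–8 hpf, dosed in sealed plates at 26 C, 14:10 h light:dark; rinsed at 5 dpf; blinded scoring at 6 dpf for death or malformation, versus DMSO.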

Compound | outcome | AC50
NC(=O)C(F)(F)C(F)(F)C(F)(F)C(F)F | inactive | 
C=CC(=O)OCCC(F)(F)C(F)(F)C(F)(F)C(F)(F)F |  | 30 µM (active)
COC(F)(C(F)F)C(F)(F)F (centres undefined) | inactive | 
NC(=O)C(F)(F)C(F)(F)C(F)(F)F | inactive | 
O=S(=O)(OCC(F)(F)F)C(F)(F)C(F)(F)C(F)(F)C(F)(F)F |  | 33.3 µM (active)
OCCCCC(F)(F)C(F)(F)C(F)(F)C(F)(F)F |  | 29 µM (active)
CCOC(=O)CC(=O)C(F)(F)C(F)(F)F | inactive | 
C=CC(=O)OCC(F)(F)C(F)(F)C(F)(F)COC(=O)C=C |  | 8.95 µM (active)
O=C(O)C(F)(F)C(F)(F)C(F)(F)OC(F)(F)F | inactive | 
O=C(O)CCC(F)(F)C(F)(F)C(F)(F)C(F)(F)C(F)(F)C(F)(F)C(F)(F)F | inactive | 
OC(O)C(F)(F)C(F)(F)F | inactive | 
FC(F)(F)C(F)(F)C(F)(F)C(F)(F)C(F)(F)C(F)(F)C(F)(F)CCI | inactive | 
NCC(F)(F)C(F)(F)C(F)(F)C(F)(F)C(F)(F)C(F)(F)F |  | 75.3 µM (active)
NC(=O)C(F)(F)C(F)(F)C(F)(F)C(F)(F)C(N)=O | inactive | 
OCC(O)CC(F)(F)C(F)(F)C(F)(F)C(F)(F)F (centres undefined) | inactive | 
O=S(=O)(O)CCC(F)(F)C(F)(F)C(F)(F)C(F)(F)F | inactive | 
O=C(O)C(F)(F)C(F)(F)C(F)(F)C(F)(F)C(F)(F)C(F)(F)C(F)F | inactive | 
OCC(F)(F)C(F)(F)C(F)(F)C(F)(F)C(F)(F)C(F)(F)CO |  | 62.4 µM (active)
C=CC(=O)OCC(F)(F)C(F)(F)C(F)(F)C(F)(F)C(F)(F)C(F)(F)C(F)(F)C(F)F | inactive | 
